We go through six compounds from the supplement of paper PMC3342239.

Structures can show the parent of a compound that is named as a salt.

In this assay the test system is Saccharomyces cerevisiae. Briefly: fraction of cells in G1 phase (DNA content, flow cytometry); higher = more cells with unreplicated DNA (G1 delay). Particulars: temperature: 30 C; YPD; JTY2953 pdr5 snq2 (sensitized); drug added to: cultures diluted from stationary phase; 6-7 h. As to the method: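 S. cerevisiae cultures in YPD at 30°C were treated with each drug of the Enzo FDA-approved library at 20 µg/ml (final µM given per drug). Cells were fixed after 6–7 h (S1) or 6 h (S2), or after 4.33 h for BY4741 (S3), then stained with SYTOX Green. %G1 is the Dean-Jett-Fox G1 peak area divided by the G1+G2/M peak areas, written as a fraction and averaged over at least two independent experiments. DMSO reference: mean ~0.49; >0.60 is called High G1 and <0.3876 Low G1. Scale: lower means mitotic delay.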
As to `O=C1C[C@@H]2OCC=C3CN4CC[C@]56c7ccccc7N1[C@H]5[C@H]2[C@H]3C[C@H]46` [Strychnine HCl] (59.8047 µM), the “fraction of cells in G1 phase” value is 0.497. Then `CN1C[C@@H](NS(=O)(=O)N(C)C)C[C@@H]2c3cccc4c3c(cn4C)C[C@H]21` [Mesulergine HCl] (55.1728 µM), with 0.547. Then `C#CCN(C)C(C)Cc1ccccc1` (stereo unspecified) [Deprenyl] (89.4055 µM), with 0.518; and `C=CCN1CC[C@]23c4c5ccc(O)c4O[C@H]2/C(=N/N=C2\CC[C@@]4(O)[C@H]6Cc7ccc(O)c8c7[C@@]4(CCN6CC=C)[C@H]2O8)CC[C@@]3(O)[C@H]1C5` [Naloxonazine 2HCl] (30.7323 µM), with 0.456; and `C[C@]12CCC(=O)C(O)=C1CC[C@@H]1[C@@H]2CC[C@]2(C)C(=O)CC[C@@H]12` [Formestane] (66.1338 µM), with 0.566. Next, `CC(C)(C)NCC(O)c1cc(Cl)c(N)c(Cl)c1` (stereo unspecified) [Clenbuterol] (72.1511 µM): 0.498.
